Screening results as filed in PubChem BioAssay.
Only some compounds are listed: those with a hit (about 6.2% of all), similar ones and a draw of the others.
Lassa entry inh: Lassa virus entry inhibition; Lassa virus pseudotype entry inhibition, cell reporter; Potency, µM (highest dose often 37.9 µM), inactives show top-dose activity change, negative = inhibition, hits mostly inhibitors; actives 1.2% (n = 300,000); calls by dose curve; tested in HEK293 cells; note: potency is the fitted concentration of half-maximal effect; nearly all actives have a fitted effect of over 50% in size
FMDV inh: blocks foot and mouth disease virus; actives 1.2% (n = 410,000); FMDV antiviral cell-based qHTS; Potency, µM (doses to about 57.9 µM), for inactives: at the top dose activity change, negative = inhibition, hits mostly inhibitors; calls by dose curve; tested in HEK293T cells; note: read-out not given here; potency is the fitted concentration of half-maximal effect; nearly all actives have a fitted effect of over 45% in size
HCMV antiviral: human cytomegalovirus inhibition; actives 4.5% (n = 410,000); HFF cells, HCMV-luciferase reporter, 72 h; active compounds read low; activity change, negative = inhibition, % at 57.5 µM; in the data active = activity change below about -60%; inconclusive = no clear call, values can overlap the other calls; inactive = above about -39%
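Luciferase read-out from HCMV-luciferase-infected HFFs (MOI 1 PFU/cell) 72 h post infection at 37C; compounds added after 16 h cell attachment; activity normalized between buffer-only basal and Salinomycin (10uM) inhibitor controls.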
MARV entry inh: Marburg virus entry inhibition; actives 1.8% (n = 300,000); Potency, µM (top dose mostly 37.8 µM), without a hit: at the highest dose activity change, negative = inhibition, hits mostly inhibitors; Marburg virus pseudotyped entry inhibition, cell reporter; AID 540276; calls by dose curve; tested in HEK293 cells; note: potency is the fitted concentration of half-maximal effect
Numbers without * were called inactive; ? = inconclusive; . = no result given; + = active, no number; ! = repeats disagree; [ ] = remark or other dose. % is set by controls: 0 for no effect and ±100 for the full control effect.

SMILES	Lassa entry inh	FMDV inh	HCMV antiviral	MARV entry inh
CC(C)(O)CCc1c(-c2ccc(O)cc2O)oc2c3c(cc(O)c2c1=O)OC(C)(C)C=C3	.	-19%	-11	.
Cc1nc2ccc(S(=O)(=O)NCC(=O)NCc3ccc4c(c3)OCO4)cc2s1	4%	8%	11	0%
CNC(=S)N/N=C(\C)c1ccc2c(c1)OCO2	.	0%	-104*	.
O=C(c1cccc(S(=O)(=O)Nc2ccccc2F)c1)N1CCN(c2ccccc2F)CC1	-18%	4%	36	?
COc1ccc(CNc2nc3ccccc3s2)cc1OC	-20%[46.1 µM]	-15%	63	?
CCOC(=O)c1c(-c2ccccc2)oc2ccc(OCC(O)CNCCN(C)C)cc12 (stereo not given)	?	?	-8	?
COc1ccc(C(=O)/C=C/C(=O)N(CC(=O)NC2CCCCC2)CC2CCCO2)c(O)c1 (stereo not given)	.	7.9µM*	56	.
CCCCCOc1c(Cl)cc(C(=O)N(Cc2ccc(C)o2)C2CCS(=O)(=O)C2)cc1Cl (stereo not given)	-14%[46.1 µM]	?	30	-25%[46.1 µM]
Cc1csc2c(NC3CCN(Cc4ccccc4)CC3)ncnc12	-14%[46.1 µM]	-14%	-18	2.8µM*
CC[n+]1c(/C=C/c2ccc(N(C)C)cc2)ccc2ccccc21	9.2µM*	6.3µM*	.	1.6µM*
CCN(c1ccccc1)S(=O)(=O)c1ccc2[nH]cc(C(=O)NC3CCCCC3)c(=O)c2c1	?	-24%	-102*	.
C/C(=N\Nc1cc(N2CCOCC2)nc(C)n1)c1ccc(F)cc1	?	-16%	60	2.8µM*
NC(=S)n1[nH]c(-c2ccc([N+](=O)[O-])cc2)c(N=Nc2cccc([N+](=O)[O-])c2)c1=O	?	?	-72*	?
COc1cc(NC(=O)CSc2nc3nc(C)c(Cc4ccccc4)c(C)n3n2)cc(OC)c1	10%[46.1 µM]	-10%	15	.
Cc1cccc([N+](=O)[O-])c1NC(=O)CN(Cc1ccccc1)Cc1ccccc1	?	?	-61*	?
c1ccc(-c2cc3c(N4CCN(c5ccccc5)CC4)ncnc3s2)cc1	-25%	32µM*	-28	?
C(C#CCCCCCCCCC[n+]1ccccc1)#CCCCCCCCCC[n+]1ccccc1	?	18µM*	.	2.5µM*
CCN1CCN(c2cc(C)c3cc(NC(=O)c4cc(Br)ccc4Cl)ccc3n2)CC1	?	-17%	-72*	?
CCc1nn(CC(=O)NCCCN2CCOCC2)c(=O)c2cc3cc(F)ccc3n12	16%[46.1 µM]	4%	+	7%[46.1 µM]
COC(=O)CN(C(=S)Nc1ccc(F)cc1)C1CC(=O)N(c2ccccc2)C1=O (stereo not given)	1%	0%	-3	?
COc1ccc(N(C(=O)c2snc(C(N)=O)c2N)C(C(=O)NCc2ccc(F)cc2)c2ccc(C)o2)c(OC)c1 (stereo not given)	8.9µM*	16%	?	13µM*
O=C(CSc1c2c(nc3ccc(Cl)cc13)CCCC2)N1CCN(C(=O)c2ccco2)CC1	.	25µM*	52	.
COc1ccccc1N1CCN(c2ccc(-c3nc(-c4ccccc4)no3)cc2[N+](=O)[O-])CC1	0%[46.1 µM]	-13%	18	?
O=C(Oc1ccnc2cc(Cl)ccc12)N1CCOCC1	-22%	-17%	-76*	-9%
Cc1cc(N)c2ccccc2[n+]1CCCCCCCCCCCCCC[n+]1c(C)cc(N)c2ccccc21	.	.	.	8.9µM*
SMILES	Lassa entry inh	FMDV inh	HCMV antiviral	MARV entry inh
Cc1cc(C)c2c(n1)SCC(=O)N2CC(=O)Nc1cccc(Cl)c1	.	0%	8	.
CC(=O)c1cccc(NC(=O)C2Cc3c(-c4ccc(Cl)cc4)ccnc3O2)c1 (stereo not given)	.	35µM*	.	.
O=CC1=C(c2ccccc2)Oc2ccccc2O1	?	?	-94*	7.9µM*
CC(=O)N(Cc1cc(=O)[nH]c2ccccc12)c1ccccc1C	?	-10%	-2	?
Cc1cc(C)[n+](CCCC[n+]2c(C)cc(C)cc2C)c(C)c1	.	8%	26	.
Cn1nc(C(C)(C)C)cc1C(=O)N1CCCCC1c1cc(C(=O)Nc2ccc(F)c(Cl)c2)no1 (stereo not given)	.	25µM*	?	.
Cc1[nH]c(=O)[nH]c(=O)c1Cc1cccc2ccccc12	-19%	-3%	-2	-8%[46.1 µM]
COc1ccc(-c2occ(C(=O)O)c2C(=O)O)cc1	-2%	-15%	43	2%
CCN(CCn1cccn1)Cc1nc(-c2ccc(OC)cc2)no1	?	-7%	9	9%[46.1 µM]
COc1cccc(-c2c(-c3cc(OC)cc(OC)c3)n(C)c3ccc(-c4cnc(N5CCOCC5)nc4)cc23)c1	.	-17%	-65*	.
COC1=C(Nc2ccccc2OC)C(=O)c2ccccc2C1=O	13%	-2%	16	6%[46.1 µM]
CCn1cc(C(=O)N[C@@H](C)C(=O)OC)c(=O)c2cc3c(cc21)OCO3	.	-13%	-2	.
Cn1c(C(=O)N2CCCC(C(=O)NCCc3ccccc3)C2)cc2sccc21 (stereo not given)	?	.	-97*	?
Nc1ccccc1SCc1ccccc1Cl	-4%	36%	-66*	?
Cc1cc(-n2c(C)cc(C(=O)COc3ccc4ccc(=O)oc4c3)c2C)no1	-18%	-29%	?	?
CCC(=O)Nc1ccc(S(=O)(=O)N2CCN(c3ccc(F)cc3)CC2)cc1	-5%	.	34	-4%
O=C(NCc1ccccc1)C(=O)NCC(c1ccco1)S(=O)(=O)c1cccs1 (stereo not given)	-6%[46.1 µM]	-4%	8	.
O=S(=O)(Nc1cccc(-c2ccc(N3CCCCC3)nn2)c1)c1ccc(F)cc1F	2%[46.1 µM]	41%	56	.
COC(=O)[C@@]12C[C@@H](CC(=O)NCc3cccc4ccccc34)C(=O)N(Cc3ccc4c(c3)OCO4)C1=CCC(C)(C)C2	.	-14%	-14	.
Cc1ccc(S(=O)(=O)N(C)C)cc1NC(=S)Nc1ccc2cn[nH]c2c1	14%	-8%	-67*	-5%[46.1 µM]
COc1cc2c(cc1OC)C(C)N(C(C)=O)CC2 (stereo not given)	13%	.	107	4%
C=Cc1ccc(Cn2c(C)c(C(=O)NCc3cccc(C)c3)sc2=O)cc1	.	-5%	-65*	.
Cc1nc(SCc2ccc(C(=O)O)cc2)nc2c1CCCC2	-28%[46.1 µM]	?	-61*	?
Cc1nnc(NC(=O)CSc2ncnc3scc(-c4ccccc4)c23)s1	-2%	-16%	-16	-4%
COc1ccc(CCNc2ncnc3sccc23)cc1OC	?	28µM*	-89*	?
Nc1ncnc2c(C3OC(CO)C(O)C3O)scc12 (stereo not given)	?	-3%	-97*	?
C=CCNC(=O)c1c[nH]c2ccc(S(=O)(=O)N(C)c3ccc(OCC)cc3)cc2c1=O	.	0%	-67*	.
Fc1ccc(-c2cc(-c3ccccc3)nc(-n3cccn3)n2)cc1	-12%[46.1 µM]	?	-61*	?
C/C(=N\NC(=O)C1(C)CC1(Br)Br)c1ccc(NC(=O)c2ccc(C)o2)cc1 (stereo not given)	?	0%	?	?
CCc1ccccc1NC(=O)Nc1ccc(F)cc1	?	12%	0	-24%[46.1 µM]
